This passage reports outcome and AC50 results from PubChem BioAssay (EPA / NIEHS).

The structures appear in SMILES notation. Inconclusive results are not listed. Active and inactive are the calls of the source. How the source made its calls: active means hit-call score of the fitted dose curve at least 0.9, where 1 is the maximum; inconclusive means response in the unintended direction; inactive means score below 0.9.

This experiment can be described thus: ACEA_ER_AUC_viability: ACEA Biosciences xCELLigence Real-Time Cell Analysis on Estrogen Receptor Agonism for Viability (AID 2283782).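 Further: continuous compound exposure with impedance area under curve over 80 h; hit means loss of impedance signal meaning reduced cell growth or viability.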 In outline:
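T-47D human breast cells in phenol red-free RPMI1640 with 10% charcoal-stripped FBS were dosed with an 8-point 1:4 dilution series from 100 uM top final concentration, in duplicate. Impedance-based growth was followed for 80 h; AUC analysed versus DMSO.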
On to `Nc1ccn([C@H]2CC[C@@H](CO)O2)c(=O)n1`, for which the result was inactive.

As for `O=C(O)c1cccc(Cl)n1`, the compound was called inactive.

In the case of `COC(=O)C(C)Oc1ccc(Oc2ncc(C(F)(F)F)cc2Cl)cc1` (stereo unspecified), the result was inactive.

Broadly, the AC50 is the concentration at which the activity in the assay is half-maximal. Regarding `CCCCCCCCCCCCOCCOS(=O)(=O)O`, the AC50 was 84.1 µM (active).

Regarding `CC(C)C(=O)OCC=Cc1ccccc1`, the compound was classed as inactive.

In the case of `CN(C)CCCNCCCN(C)C`, the AC50 is 50 µM (active).

`N=C1N=C(N)c2ccccc21`: the AC50 is 74 µM (active).

In the case of `CC(C)COC(=O)c1ccccc1`, the result was inactive.

Consider `O=C(C=Cc1ccccc1)OCCCc1ccccc1`, for which the AC50 was 60 µM (active).

For `NC(=O)c1c(Cl)cccc1Cl`, the compound was classed as inactive.

On to `C=CC(C)(CCC=C(C)C)OC(=O)CC` (stereo unspecified), for which the AC50 was 50 µM (active).

On to `CCOC(=O)CCCCCCCCC(=O)OCC`, for which the compound was called inactive.

For the compound `CC1(C)[C@H](C=C(Cl)Cl)[C@H]1C(=O)OCc1cccc(Oc2ccccc2)c1`, the concentration at half-maximal activity (AC50) was 12.5 µM (active).

As for `CCCCC(CC)COC(=O)COc1ccc(Cl)cc1C` (stereo unspecified), the compound was called inactive.

Consider `OC[C@@H](O)[C@H](O)[C@@H](O)[C@@H](O)CO`, for which the call was inactive.

Consider `CC(=O)CC(C)(C)C1CCCCC1`, for which the compound was called inactive.

As for `CN(C)C`, the call was inactive.

`C1=COCCC1`: the compound was classed as inactive.

For the compound `CCOC(=O)CC(C)C`, the call was inactive.

Regarding `CCCCC1CCCCC(=O)O1` (stereo unspecified), the compound was called inactive.

Take `O=C1CCC(=O)N1`: the AC50 was 50 µM (active).

Take `O=C(O)c1cc(C(=O)O)c(C(=O)O)cc1C(=O)O`: the compound was called inactive.

As for `C=C(C)C(=O)OCCOCCOC(=O)C(=C)C`, the AC50 is 21.2 µM (active).

Regarding `CN(C)c1ccc(C=O)cc1`, the compound was called inactive.

`NCCCOCCOCCOCCCN`: the half-maximal activity concentration (AC50) is 86.7 µM (active).

For `CC(C)N1C(=O)c2ccccc2C1=O`, the result was inactive.

With `NC(=O)c1cnccn1`, the call was inactive.

As for `CCCOC(=O)CC`, the outcome was inactive.

Consider `c1ccc(Cc2ccccc2)cc1`, for which the call was inactive.

On to `C=CCOCC(O)CO` (stereo unspecified), for which the compound was classed as inactive.

With `CC=CC(=O)C1=C(C)C=CCC1(C)C`, the compound was called inactive.

Take `C[C@H](CCC(=O)O)[C@H]1CC[C@H]2[C@@H]3CC[C@@H]4C[C@H](O)CC[C@]4(C)[C@H]3CC[C@]12C`: the AC50 was 85.2 µM (active).

Regarding `C=CCOC(=O)/C=C\C(=O)OCC=C`, the half-maximal activity concentration (AC50) is 94.9 µM (active).

On to `O=C1CCCCCCCCCCCC(=O)OCCO1`, for which the concentration at half-maximal activity (AC50) was 71.8 µM (active).

For the compound `O=C(O)c1cc2ccccc2cc1O`, the result was inactive.

In the case of `CCCCCCCCSCc1cc(C)c(O)c(CSCCCCCCCC)c1`, the call was inactive.
